PMC7862700, “An all-to-all approach to the identification of sequence-specific readers for epigenetic DNA modifications on cytosine”

What was measured:
Test in all cases: DAPPL (digital affinity profiling via proximity ligation, sequencing); 10 mM Tris-HCl pH 7.5, 50 mM NaCl, 1 mM DTT, 4% glycerol, room temperature, 30 min; GST-TFs on glutathione beads, 16-mer random dsDNA library, 0.1% formaldehyde crosslink after washing; high values mean tight binding
Settings in all cases: protein: recombinant; tags: N-terminal GST; dsDNA, one strand shown
[1] = biological target: T1, ERF (Homo sapiens, UniProt P50548 1-548)
T1 sequence: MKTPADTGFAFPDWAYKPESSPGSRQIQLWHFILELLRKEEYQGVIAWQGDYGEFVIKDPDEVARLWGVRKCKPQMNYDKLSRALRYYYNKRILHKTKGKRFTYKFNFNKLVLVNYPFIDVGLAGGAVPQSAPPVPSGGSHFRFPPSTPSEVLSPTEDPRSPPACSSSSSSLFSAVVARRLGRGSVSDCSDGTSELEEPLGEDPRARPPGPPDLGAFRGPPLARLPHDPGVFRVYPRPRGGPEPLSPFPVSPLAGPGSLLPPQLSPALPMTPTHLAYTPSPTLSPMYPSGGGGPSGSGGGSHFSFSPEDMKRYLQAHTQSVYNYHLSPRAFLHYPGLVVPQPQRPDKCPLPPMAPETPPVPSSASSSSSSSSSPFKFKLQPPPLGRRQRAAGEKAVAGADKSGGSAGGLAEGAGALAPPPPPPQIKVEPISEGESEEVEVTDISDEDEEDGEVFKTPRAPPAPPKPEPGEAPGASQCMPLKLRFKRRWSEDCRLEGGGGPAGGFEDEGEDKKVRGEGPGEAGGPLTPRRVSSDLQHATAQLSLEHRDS
Method in brief: (§1)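 Binding signal is defined as a hexamer's read frequency for one factor over its frequency for the tag-only sample. To obtain reads, GST-fused human transcription factors were expressed in yeast, captured on glutathione beads, barcoded with DNA and pooled with that sample. Pools met 200 nmole of a 16-mer random double-stranded DNA library in Tris/NaCl/DTT/glycerol buffer for 30 min at room temperature before washing, 0.1% formaldehyde crosslinking, proximity ligation (BsaI/T4 ligase, 1 h, 37 °C), PCR and Illumina NextSeq500 sequencing.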

[2] = biological target: T2, ETV3L (Homo sapiens, UniProt Q6ZN32 1-361)
T2 sequence: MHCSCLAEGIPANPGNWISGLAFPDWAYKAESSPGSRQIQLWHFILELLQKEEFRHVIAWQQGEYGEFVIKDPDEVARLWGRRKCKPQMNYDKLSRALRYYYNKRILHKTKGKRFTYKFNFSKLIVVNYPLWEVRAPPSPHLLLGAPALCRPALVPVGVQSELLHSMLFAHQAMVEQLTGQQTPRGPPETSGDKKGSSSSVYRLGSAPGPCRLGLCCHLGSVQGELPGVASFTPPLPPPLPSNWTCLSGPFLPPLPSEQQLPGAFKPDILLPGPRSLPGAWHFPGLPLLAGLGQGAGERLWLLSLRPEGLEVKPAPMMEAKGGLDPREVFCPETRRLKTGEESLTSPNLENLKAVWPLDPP
Method in brief: as §1

[3] = biological target: T3, ETS2 (Homo sapiens, UniProt P15036 1-469)
T3 sequence: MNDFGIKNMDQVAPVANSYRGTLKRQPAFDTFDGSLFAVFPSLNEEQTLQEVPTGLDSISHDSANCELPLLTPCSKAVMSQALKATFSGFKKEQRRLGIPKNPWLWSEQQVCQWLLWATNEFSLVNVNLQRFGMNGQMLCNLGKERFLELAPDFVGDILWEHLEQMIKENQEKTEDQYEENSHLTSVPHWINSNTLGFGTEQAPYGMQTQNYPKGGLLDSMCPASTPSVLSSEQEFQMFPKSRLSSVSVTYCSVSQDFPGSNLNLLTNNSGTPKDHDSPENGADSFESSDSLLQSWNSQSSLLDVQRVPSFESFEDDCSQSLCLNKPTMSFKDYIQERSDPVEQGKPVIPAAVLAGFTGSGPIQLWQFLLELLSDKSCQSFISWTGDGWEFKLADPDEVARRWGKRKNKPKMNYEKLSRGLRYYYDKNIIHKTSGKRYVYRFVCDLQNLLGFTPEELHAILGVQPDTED
Method in brief: as §1

[4] = biological target: T4, SPDEF (Homo sapiens, UniProt O95238 1-335)
T4 sequence: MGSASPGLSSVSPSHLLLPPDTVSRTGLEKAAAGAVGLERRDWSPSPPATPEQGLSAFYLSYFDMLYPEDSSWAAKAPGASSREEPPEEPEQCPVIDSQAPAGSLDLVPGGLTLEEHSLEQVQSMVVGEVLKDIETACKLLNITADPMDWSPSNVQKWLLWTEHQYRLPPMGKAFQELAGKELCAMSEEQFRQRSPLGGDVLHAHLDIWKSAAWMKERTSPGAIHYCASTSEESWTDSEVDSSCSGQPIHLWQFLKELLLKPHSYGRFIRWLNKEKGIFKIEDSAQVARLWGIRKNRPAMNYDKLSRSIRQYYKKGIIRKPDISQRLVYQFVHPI
Method in brief: as §1

[5] = biological target: T5, ETV7 (Homo sapiens, UniProt Q9Y603 1-341)
T5 sequence: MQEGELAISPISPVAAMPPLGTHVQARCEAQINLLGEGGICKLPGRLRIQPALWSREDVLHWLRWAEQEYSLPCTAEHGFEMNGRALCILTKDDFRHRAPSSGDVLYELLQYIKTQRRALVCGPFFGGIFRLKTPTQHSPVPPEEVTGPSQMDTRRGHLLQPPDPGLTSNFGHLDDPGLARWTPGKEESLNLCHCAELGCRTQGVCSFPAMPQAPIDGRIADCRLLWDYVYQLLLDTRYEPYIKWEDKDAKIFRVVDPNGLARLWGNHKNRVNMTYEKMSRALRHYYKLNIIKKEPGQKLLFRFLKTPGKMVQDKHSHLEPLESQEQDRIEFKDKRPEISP
Method in brief: as §1

[6] = biological target: T6, ELF5 (Homo sapiens, UniProt Q9UKW6-2 1-255)
T6 sequence: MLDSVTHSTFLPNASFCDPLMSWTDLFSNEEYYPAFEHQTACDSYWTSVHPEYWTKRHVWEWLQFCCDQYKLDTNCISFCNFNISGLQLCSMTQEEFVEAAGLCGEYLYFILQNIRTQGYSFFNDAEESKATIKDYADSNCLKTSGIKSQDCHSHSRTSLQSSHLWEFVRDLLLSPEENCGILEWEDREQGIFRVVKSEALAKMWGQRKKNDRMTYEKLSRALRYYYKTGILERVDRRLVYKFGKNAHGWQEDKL
Method in brief: as §1

[7] = biological target: T7, ETV3 (Homo sapiens, UniProt P41162-2 1-143)
T7 sequence: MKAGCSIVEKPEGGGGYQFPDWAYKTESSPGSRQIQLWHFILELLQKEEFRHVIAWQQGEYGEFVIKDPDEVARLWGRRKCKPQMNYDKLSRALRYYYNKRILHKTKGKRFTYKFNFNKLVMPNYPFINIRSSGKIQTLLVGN
Method in brief: as §1

[8] = biological target: ETV6 (Homo sapiens, UniProt P41212 1-452)
Method in brief: as §1

Sequence of ETV6 (P41212 whole entry): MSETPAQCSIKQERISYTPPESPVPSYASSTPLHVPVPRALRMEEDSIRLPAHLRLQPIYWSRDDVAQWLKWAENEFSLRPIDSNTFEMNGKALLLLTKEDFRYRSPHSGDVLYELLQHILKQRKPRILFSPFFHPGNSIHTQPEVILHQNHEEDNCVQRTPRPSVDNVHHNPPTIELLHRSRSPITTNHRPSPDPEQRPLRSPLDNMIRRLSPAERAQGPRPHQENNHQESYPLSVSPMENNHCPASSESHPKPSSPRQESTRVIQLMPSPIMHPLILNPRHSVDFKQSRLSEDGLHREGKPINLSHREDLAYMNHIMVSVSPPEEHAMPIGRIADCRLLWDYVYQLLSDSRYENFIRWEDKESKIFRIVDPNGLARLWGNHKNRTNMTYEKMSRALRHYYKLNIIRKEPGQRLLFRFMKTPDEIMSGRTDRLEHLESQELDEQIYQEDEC

Sequence	binding signal [1]	binding signal [2]	binding signal [3]	binding signal [4]	binding signal [5]	binding signal [6]	binding signal [7]	binding signal [8]
AGCTAT	1.17 fold enrichment (6-mer frequency, TF over GST control)	1.17 fold enrichment (6-mer frequency, TF over GST control)	1.11 fold enrichment (6-mer frequency, TF over GST control)	1.14 fold enrichment (6-mer frequency, TF over GST control)	1.13 fold enrichment (6-mer frequency, TF over GST control)	1.12 fold enrichment (6-mer frequency, TF over GST control)	1.13 fold enrichment (6-mer frequency, TF over GST control)	1.08 fold enrichment (6-mer frequency, TF over GST control)
TCCGGC	2.13 fold enrichment (6-mer frequency, TF over GST control)	2.23 fold enrichment (6-mer frequency, TF over GST control)	2.08 fold enrichment (6-mer frequency, TF over GST control)	3.14 fold enrichment (6-mer frequency, TF over GST control)	1.95 fold enrichment (6-mer frequency, TF over GST control)	2.67 fold enrichment (6-mer frequency, TF over GST control)	2.32 fold enrichment (6-mer frequency, TF over GST control)	2.28 fold enrichment (6-mer frequency, TF over GST control)
CGCTTC	2.11 fold enrichment (6-mer frequency, TF over GST control)	2.03 fold enrichment (6-mer frequency, TF over GST control)	2.07 fold enrichment (6-mer frequency, TF over GST control)	2 fold enrichment (6-mer frequency, TF over GST control)	1.9 fold enrichment (6-mer frequency, TF over GST control)	2.14 fold enrichment (6-mer frequency, TF over GST control)	2.09 fold enrichment (6-mer frequency, TF over GST control)	2.35 fold enrichment (6-mer frequency, TF over GST control)
AACTCC	1.36 fold enrichment (6-mer frequency, TF over GST control)	1.27 fold enrichment (6-mer frequency, TF over GST control)	1.32 fold enrichment (6-mer frequency, TF over GST control)	1.33 fold enrichment (6-mer frequency, TF over GST control)	1.31 fold enrichment (6-mer frequency, TF over GST control)	1.32 fold enrichment (6-mer frequency, TF over GST control)	1.34 fold enrichment (6-mer frequency, TF over GST control)	1.4 fold enrichment (6-mer frequency, TF over GST control)
CTACGC	1.72 fold enrichment (6-mer frequency, TF over GST control)	1.5 fold enrichment (6-mer frequency, TF over GST control)	1.59 fold enrichment (6-mer frequency, TF over GST control)	1.56 fold enrichment (6-mer frequency, TF over GST control)	1.42 fold enrichment (6-mer frequency, TF over GST control)	1.49 fold enrichment (6-mer frequency, TF over GST control)	1.59 fold enrichment (6-mer frequency, TF over GST control)	1.64 fold enrichment (6-mer frequency, TF over GST control)
CATACT	1.3 fold enrichment (6-mer frequency, TF over GST control)	1.33 fold enrichment (6-mer frequency, TF over GST control)	1.32 fold enrichment (6-mer frequency, TF over GST control)	1.23 fold enrichment (6-mer frequency, TF over GST control)	1.28 fold enrichment (6-mer frequency, TF over GST control)	1.27 fold enrichment (6-mer frequency, TF over GST control)	1.36 fold enrichment (6-mer frequency, TF over GST control)	1.26 fold enrichment (6-mer frequency, TF over GST control)
CTAGGT	1.03 fold enrichment (6-mer frequency, TF over GST control)	1.16 fold enrichment (6-mer frequency, TF over GST control)	1.11 fold enrichment (6-mer frequency, TF over GST control)	1.17 fold enrichment (6-mer frequency, TF over GST control)	1.1 fold enrichment (6-mer frequency, TF over GST control)	1.01 fold enrichment (6-mer frequency, TF over GST control)	1.14 fold enrichment (6-mer frequency, TF over GST control)	1.11 fold enrichment (6-mer frequency, TF over GST control)
CTCCCA	1.54 fold enrichment (6-mer frequency, TF over GST control)	1.29 fold enrichment (6-mer frequency, TF over GST control)	1.37 fold enrichment (6-mer frequency, TF over GST control)	1.42 fold enrichment (6-mer frequency, TF over GST control)	1.07 fold enrichment (6-mer frequency, TF over GST control)	1.41 fold enrichment (6-mer frequency, TF over GST control)	1.34 fold enrichment (6-mer frequency, TF over GST control)	1.46 fold enrichment (6-mer frequency, TF over GST control)
TACGAA	1.28 fold enrichment (6-mer frequency, TF over GST control)	1.27 fold enrichment (6-mer frequency, TF over GST control)	1.18 fold enrichment (6-mer frequency, TF over GST control)	1.18 fold enrichment (6-mer frequency, TF over GST control)	1.31 fold enrichment (6-mer frequency, TF over GST control)	1.2 fold enrichment (6-mer frequency, TF over GST control)	1.19 fold enrichment (6-mer frequency, TF over GST control)	1.18 fold enrichment (6-mer frequency, TF over GST control)
AAAATC	1.17 fold enrichment (6-mer frequency, TF over GST control)	1.18 fold enrichment (6-mer frequency, TF over GST control)	1.14 fold enrichment (6-mer frequency, TF over GST control)	1.2 fold enrichment (6-mer frequency, TF over GST control)	1.16 fold enrichment (6-mer frequency, TF over GST control)	1.15 fold enrichment (6-mer frequency, TF over GST control)	1.13 fold enrichment (6-mer frequency, TF over GST control)	1.19 fold enrichment (6-mer frequency, TF over GST control)
GTTTCT	1.24 fold enrichment (6-mer frequency, TF over GST control)	1.33 fold enrichment (6-mer frequency, TF over GST control)	1.28 fold enrichment (6-mer frequency, TF over GST control)	1.21 fold enrichment (6-mer frequency, TF over GST control)	1.38 fold enrichment (6-mer frequency, TF over GST control)	1.31 fold enrichment (6-mer frequency, TF over GST control)	1.24 fold enrichment (6-mer frequency, TF over GST control)	1.28 fold enrichment (6-mer frequency, TF over GST control)
CATTTA	1.23 fold enrichment (6-mer frequency, TF over GST control)	1.24 fold enrichment (6-mer frequency, TF over GST control)	1.31 fold enrichment (6-mer frequency, TF over GST control)	1.22 fold enrichment (6-mer frequency, TF over GST control)	1.27 fold enrichment (6-mer frequency, TF over GST control)	1.11 fold enrichment (6-mer frequency, TF over GST control)	1.23 fold enrichment (6-mer frequency, TF over GST control)	1.13 fold enrichment (6-mer frequency, TF over GST control)
ATTAAT	1.25 fold enrichment (6-mer frequency, TF over GST control)	1.18 fold enrichment (6-mer frequency, TF over GST control)	1.27 fold enrichment (6-mer frequency, TF over GST control)	1.23 fold enrichment (6-mer frequency, TF over GST control)	1.21 fold enrichment (6-mer frequency, TF over GST control)	1.18 fold enrichment (6-mer frequency, TF over GST control)	1.25 fold enrichment (6-mer frequency, TF over GST control)	1.3 fold enrichment (6-mer frequency, TF over GST control)
TACTTT	1.39 fold enrichment (6-mer frequency, TF over GST control)	1.35 fold enrichment (6-mer frequency, TF over GST control)	1.32 fold enrichment (6-mer frequency, TF over GST control)	1.35 fold enrichment (6-mer frequency, TF over GST control)	1.36 fold enrichment (6-mer frequency, TF over GST control)	1.34 fold enrichment (6-mer frequency, TF over GST control)	1.34 fold enrichment (6-mer frequency, TF over GST control)	1.37 fold enrichment (6-mer frequency, TF over GST control)
ATATCA	1.19 fold enrichment (6-mer frequency, TF over GST control)	1.1 fold enrichment (6-mer frequency, TF over GST control)	1.2 fold enrichment (6-mer frequency, TF over GST control)	1.2 fold enrichment (6-mer frequency, TF over GST control)	1.13 fold enrichment (6-mer frequency, TF over GST control)	1.11 fold enrichment (6-mer frequency, TF over GST control)	1.23 fold enrichment (6-mer frequency, TF over GST control)	1.18 fold enrichment (6-mer frequency, TF over GST control)
